Measured values as given in PubChem BioAssay AID623868 (Vanderbilt High Throughput Screening Facility, 2012).
In all, about 2,100 compounds went through this assay and about 760 (36%) were called active.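 The calls were made as follows: active = thallium-flux fluorescence traces judged by eye to show enhanced or reduced glutamate response, manual score 1 or -1, so both directions (some results past the limit were not filed as active); inactive = the rest, including fluorescent or raised-baseline compounds.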 Only a sample is shown.

Test: non-GIRK thallium flux modulation in mGlu8 cells, confirmation, counter-screen for GIRK activator project, cell-based, HEK-293 rmGlu8, no GIRK (AID 623868);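 also: extra codes mark interference with 3 for fluorescent and 4 for baseline rise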
Settings: thallium flux fluorescence, at 10 µM, actives lie on both sides, codes: 1 enhancer, -1 blocker, 0 none, thallium stimulus containing EC20 glutamate

| Structure (SMILES) | manual score |
| --- | --- |
| CCNc1nnc(-c2ccc(C)cc2)o1 | 0 (inactive) |
| CC(=O)CN1Cc2ccccc2/C1=N\C(=O)Nc1ccccc1 | 0 (inactive) |
| CC(C)c1nc(=S)n(-c2ccccc2)[nH]1 | 1 (active) |
| Cc1ccc(CN2C3=NCCCN3c3ccccc32)cc1 | 0 (inactive) |
| Cc1ccc(NC(=S)NCc2ccccc2)cc1[N+](=O)[O-] | 0 (inactive) |
| NS(=O)(=O)c1ccc(S(=O)(=O)N2CCCC2)cc1 | 0 (inactive) |
| N/C(=N/O)c1nc(N2CCCC2)nc(N(c2ccccc2)c2ccccc2)n1 | 0 (inactive) |
| CCC(=O)n1nc(-c2cccnc2)nc1NCc1ccc(OC)cc1 | -1 (active) |
| CCOC(=O)c1c(-c2ccc(C)o2)csc1NC(=S)NC(=O)N(C)C | 1 (active) |
| CCCCCCCCc1nc(=S)[nH][nH]1 | 1 (active) |
| CC(Cc1cccs1)NC(=O)Nc1ccc(Cl)cc1 (stereo not drawn) | 0 (inactive) |
| CCOC(=O)C(CC)Sc1nnc2cc(C)c3ccccc3n12 (stereo not drawn) | -1 (active) |
| C=CCNC(=S)NNC(=O)COc1ccc(Cl)cc1Cl | 0.5 (inactive) |
| CCC(NC(=O)c1ccccc1O)c1ccccc1 (stereo not drawn) | 0 (inactive) |
| CCSc1nnc(NC(=O)NC(CC)(C(F)(F)F)C(F)(F)F)s1 | 0 (inactive) |
| COc1cc(OC)cc(-c2nnc(Nc3nc4c(F)cccc4s3)o2)c1 | 1 (active) |
| C=C(C)C1CC=C(C)/C(=N/NC(=O)COc2ccc(C)cc2)C1 (stereo not drawn) | 0 (inactive) |
| COc1cccc(-c2cc(C(=O)NC3CCCC3)no2)c1 | 0 (inactive) |
| Cc1ccc(-c2csc3nc[nH]c(=S)c23)cc1C | 1 (active) |
| Cc1ccc(NC(=O)CSc2nnc(CCNC(=O)OC(C)(C)C)o2)c(C)c1 | 0 (inactive) |
| O=[n+]1cc(-c2ccccc2)n([O-])c2c1CCC2 | 0 (inactive) |
| COc1ccc(C(=O)N/N=C/c2ccc3cccc(OCc4ccccc4)c3n2)cc1 | 1 (active) |

| Structure (SMILES) | manual score |
| --- | --- |
| Cc1noc(C)c1S(=O)(=O)N1CCC(Cc2ccccc2)CC1 | 0 (inactive) |
| O=c1c2cc(Cl)ccc2[nH]c(=S)n1Cc1cccs1 | 1 (active) |
| Cc1ccc(-c2cc(-c3ccccc3)[nH]c(=S)c2C#N)cc1 | 1 (active) |
| CCCCCC(=O)NC(=S)NNC(=O)c1ccc([N+](=O)[O-])cc1 | 1 (active) |
| O=C(CCN1C(=O)COc2ccccc21)NCCCN1CCc2ccccc2C1 | 0 (inactive) |
| O=C(Nc1nnc(-c2ccc(Cl)cc2)o1)C1=COCCO1 | 0.5 (inactive) |
| CCCCOC(=O)c1ccc(NC(=S)NC(=O)c2c(Cl)cnn2CC)cc1 | 1 (active) |
| O=C(Nc1ccc2[nH]c(=S)sc2c1)c1ccccc1 | 1 (active) |
| FC(F)Oc1ccccc1NC(=S)Nc1cccc(Cl)c1Cl | 0.5 (inactive) |
| O=P(CCCCCCCCCP(=O)(c1ccccc1)c1ccccc1)(c1ccccc1)c1ccccc1 | -0.5 (inactive) |
| O=C(CSc1ccc2ccccc2c1Br)Nc1cccc(S(=O)(=O)NC2=NCCCCC2)c1 | 1 (active) |
| O=C(Nc1cccs1)Nc1c(F)c(F)c(F)c(F)c1F | 0 (inactive) |
| Cc1nc2ccc(NS(=O)(=O)c3ccc4c(c3)OCCO4)cc2s1 | 0 (inactive) |
| Cc1ccccc1OCC(=O)N/N=C/c1cccn1C | 0 (inactive) |
| COc1ccc(-c2nnc(NC(=O)c3ccc(S(=O)(=O)N4CCCc5ccccc54)cc3)o2)cc1 | 1 (active) |
| CCn1c(=O)cc(OCC(=O)Nc2cccc(C)n2)c2ccccc21 | 0 (inactive) |
| CC1CCCC(n2c(=S)[nH]c3ccccc3c2=O)C1C (stereo not drawn) | 3 (inactive) |
| N#Cc1c(-c2ccco2)nc(SCc2ccc(F)cc2)[nH]c1=O | -1 (active) |
| Cc1ccc2nsnc2c1S(=O)(=O)Nc1cccc2nsnc12 | 1 (active) |
| COc1ccc(Cl)cc1C(=O)CSc1nnnn1C1CCCC1 | 0 (inactive) |
| CCOC(=O)Cc1csc(NC(=S)NC(=O)c2ccccc2)n1 | 1 (active) |
| Cc1nc(N2CCN(C(=O)COc3ccccc3)CC2)c2c(C)c(C)sc2n1 | -1 (active) |

| Structure (SMILES) | manual score |
| --- | --- |
| CSC(=O)NC12CC3CC(CC(C)(C3)C1)C2 | 0 (inactive) |
| O=C(NC(=S)NCCc1ccccc1)c1ccco1 | 1 (active) |
| O=C(CSc1nnnn1-c1cccc2c1CCCC2)NC1CCCC1 | 0 (inactive) |
| O=C(Cn1c(=O)[nH]c2ccsc2c1=O)NC1CCCCCC1 | 0 (inactive) |
| COC(=O)c1ccc(CSc2nnc(Nc3ccccc3OC)s2)o1 | 0 (inactive) |
| COC(=O)c1ccccc1NC(=S)NC(=O)c1ccccc1 | 1 (active) |
| Cc1cc(NC(=O)c2c(F)cccc2Cl)n(-c2nc3ccccc3[nH]2)n1 | 0 (inactive) |
| CC(C)(C)c1ccc(-c2n[nH]c(=S)n2C2CCCC2)cc1 | 1 (active) |
| COc1cccc(NC(=O)Nc2cccs2)c1 | 0 (inactive) |
| Cc1cccc(C(=O)NC(=S)NNC(=O)c2cccs2)c1 | 1 (active) |
| CCOC(=O)Cc1csc(NC(=S)NC(=O)c2ccccc2C)n1 | 1 (active) |
| O=C(NC(=S)N1CCCc2ccccc21)c1ccccc1 | 1 (active) |
| O=C(Nc1nnc(-c2cccs2)o1)c1cccc(F)c1 | 1 (active) |
| CS(=O)(=O)N(CCc1ccccc1)CC(=O)NCc1ccc2c(c1)OCO2 | 0 (inactive) |
| COC(=O)C1CCCN1C(=O)c1cccs1 (stereo not drawn) | 0 (inactive) |
| O=C(COc1ccc(Cl)cc1Cl)NNC(=S)Nc1ccc(F)cc1 | 1 (active) |
| CCOc1[nH]n(-c2ccc(Cl)cc2)c(=O)c1C=Nc1ccc(Cl)cc1 | 0 (inactive) |
| CN(c1ccccc1C(=O)Nc1ccccc1C(=O)NCc1ccco1)S(C)(=O)=O | 0 (inactive) |
| CCNC(=S)Nc1nc2c(cc1C(=O)OCC)CCCC2 | 1 (active) |
| CC1Cc2nc(SCC(=O)Nc3nc4ccccc4s3)n(C)c(=O)c2S1 (stereo not drawn) | -1 (active) |
| O=C(NN=C1c2ccccc2-c2ccccc21)c1ccccc1Br | 1 (active) |
| c1ccc2c(Nc3nnc(-c4ccncc4)s3)cccc2c1 | 0 (inactive) |

| Structure (SMILES) | manual score |
| --- | --- |
| CN(C)c1ccc(/C=N\NC(=S)SCN2C(=O)C3CCC(C)(C2=O)C3(C)C)cc1 (stereo not drawn) | 0.5 (inactive) |
| Cc1cccc(NC(=S)NC(=O)c2cc(-c3ccccc3)nc3ccccc23)c1 | 0 (inactive) |
| CCOc1cc(C(=O)NCc2ccncc2)cc(OCC)c1OCC | 0 (inactive) |
| Cc1ccccc1C(=O)N/N=C/c1ccc([N+](=O)[O-])s1 | 0 (inactive) |
| CCOc1cc2[nH]c(=S)n(C(C)C)c(=O)c2cc1OCC | 1 (active) |
| COc1ccc(CO/N=C/c2c(C)[nH]c(=O)[nH]c2=O)cc1 | 0 (inactive) |
| Cc1ccc(-c2csc3ncnc(N4CCN(C(=O)c5ccccc5)CC4)c23)cc1 | 0 (inactive) |
| O=C(Nc1nnc(-c2ccc3c(c2)CCCC3)o1)c1ccc(Cl)cc1Cl | 1 (active) |
| O=C(c1ccc2c(=O)n(C3CCCC3)c(=S)[nH]c2c1)N1CCc2ccccc21 | 0 (inactive) |
| COC(=O)c1ccc(Cl)c(NC(=O)CN2CCN(C)CC2)c1 | 0 (inactive) |
| COC(=O)Cn1c(CN2CCc3ccccc3C2)nc2c1c(=O)n(C)c(=O)n2C | 0 (inactive) |
| CCN(CC)CCCNC(=O)c1cc(-c2ccc(Cl)c(Cl)c2)on1 | 0 (inactive) |
| O=C(Cc1ccccc1)Nc1nc(-c2cccs2)cs1 | 0 (inactive) |
| O=S(=O)(Nc1ccccc1N1CCCCC1)c1ccc(Cl)s1 | 1 (active) |
| Cc1cccc(NC(=S)NC(=O)c2cccs2)n1 | 1 (active) |
| CC1CCN(c2ccccc2NC(=S)NC(=O)c2ccco2)CC1 | 1 (active) |
| CCOC(=O)Cn1c(=N)n(Cc2ccccc2F)c2ccccc21 | 0 (inactive) |
| CCS(=O)(=O)Nc1ccc(-c2nnc(SCC(=O)c3ccc(NC(C)=O)c(OC)c3)o2)cc1 | 0 (inactive) |
| CCCOc1ccc(C(=O)NNC(=S)NC(=O)CC)cc1 | 1 (active) |
| O=C(O)CCCCCNc1nc2ncn(Cc3ccccc3)c2c(=O)[nH]1 | 0 (inactive) |
| CC1(C)NC(=O)N(CC(O)COc2ccc(-c3ccc(C#N)cc3)cc2)C1=O (stereo not drawn) | 0 (inactive) |
| COc1ccc(-c2onc(C)c2-c2ccc(C(=O)OC(C)C)o2)c(O)c1 | 0 (inactive) |

| Structure (SMILES) | manual score |
| --- | --- |
| CC1(C)Cc2nc(NCCN3CCOCC3)c(C#N)cc2CO1 | 0 (inactive) |
| FC(F)(F)c1cccc(NC(=S)NCc2ccccc2)c1 | 0 (inactive) |
| CSc1ccccc1C(=O)Nc1cccc(C(C)=O)c1 | 0 (inactive) |
| COc1ccc(N2CCN(c3nc4c(c(=O)n(C)c(=O)n4C)n3Cc3ccccc3)CC2)cc1 | 0 (inactive) |
| CC(c1ccc(F)cc1)n1c(-c2ccc3ccccc3n2)n[nH]c1=S (stereo not drawn) | 1 (active) |
| Cc1cc(NC(=O)c2ccccc2Oc2ccccc2)no1 | -1 (active) |
| O=C(CSCC(=O)N1CCCCC1)Nc1nc(-c2ccc(Cl)s2)cs1 | 0 (inactive) |
| O=C(NC(=S)Nc1cccc(Cl)c1N1CCCC1)c1ccc(-c2cccc([N+](=O)[O-])c2)o1 | 0 (inactive) |
| O=C(NC(=S)N1CCN(c2ccc(Cl)cc2[N+](=O)[O-])CC1)c1cccs1 | 1 (active) |
| CCCCN(C)C1=Nc2cccc3cccc1c23 | 0 (inactive) |
| CCCCOc1ccc(C(=O)OC2CC(C)N(C)CC2C)cc1 (stereo not drawn) | 0 (inactive) |
| S=C1CCSc2ccc(Cl)cc2N1 | 1 (active) |
| Cc1ccc2nc(-c3ccc(O)cc3)c(Nc3ccc4c(c3)OCCO4)n2c1 | -1 (active) |
| CC1CCN(c2c([N+](=O)[O-])c(=O)oc3ccccc23)CC1 | 0 (inactive) |
| CC(C)(C)S(=O)(=O)c1ccc(S(=O)(=O)C(C)(C)C)s1 | 0 (inactive) |
| COc1c(Cl)cc(Cl)cc1CNCCNCC(C)O (stereo not drawn) | 0 (inactive) |
| Cc1cccc(-n2c(O)c(/C=N/NC(=O)c3ccccc3Cl)c3ccccc3c2=O)n1 | 3 (inactive) |
| O=C(NC(=S)N1CCN(c2ccc(Cl)cc2[N+](=O)[O-])CC1)c1ccco1 | 1 (active) |
| O=C(O/N=C\c1ccc(N2CCCCC2)c([N+](=O)[O-])c1)c1c(F)cccc1F | 0 (inactive) |
| CCSc1ccccc1C(=O)Nc1cccnc1 | 0 (inactive) |
